Hits are enriched below; roughly 2.8% of the tested compounds scored in any of these assays.
GLP1R ag: GLP-1 receptor (human) agonism. AID 624172. Potency, µM (top dose mostly 45.6 µM), most hits filed as activators. 380,000 tested, 0.007% active. HEK293 GLP-1R CRE-luciferase, luminescence, 4-6 h; cells express a hypersensitive GLP-1R form
GLS inhibitor: blocks human kidney-isoform glutaminase activity; O94925; GLS enzymatic activity, qHTS titration; Potency, µM (series often up to 45.5 µM), most hits filed as inhibitors; 410,000 tested, 0.21% active; AID 624170
Target sequence (O94925 whole entry, looked up, canonical isoform): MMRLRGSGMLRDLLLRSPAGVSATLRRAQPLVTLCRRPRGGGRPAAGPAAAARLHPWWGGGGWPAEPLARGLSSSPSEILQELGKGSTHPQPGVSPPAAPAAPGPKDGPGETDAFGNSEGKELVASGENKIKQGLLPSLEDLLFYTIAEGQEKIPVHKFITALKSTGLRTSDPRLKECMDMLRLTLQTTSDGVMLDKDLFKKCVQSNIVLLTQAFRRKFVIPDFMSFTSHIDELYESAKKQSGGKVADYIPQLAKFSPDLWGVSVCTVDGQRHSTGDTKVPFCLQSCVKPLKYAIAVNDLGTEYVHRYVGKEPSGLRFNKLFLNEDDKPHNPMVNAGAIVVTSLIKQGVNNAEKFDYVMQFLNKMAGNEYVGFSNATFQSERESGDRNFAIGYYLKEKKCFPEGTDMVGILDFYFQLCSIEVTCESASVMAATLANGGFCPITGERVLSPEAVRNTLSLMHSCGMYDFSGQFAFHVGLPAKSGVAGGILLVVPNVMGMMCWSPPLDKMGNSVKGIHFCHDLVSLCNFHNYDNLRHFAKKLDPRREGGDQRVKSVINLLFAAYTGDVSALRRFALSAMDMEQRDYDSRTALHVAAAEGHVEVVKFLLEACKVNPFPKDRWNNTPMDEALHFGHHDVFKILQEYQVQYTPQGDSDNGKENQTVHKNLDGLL
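hKGA; 45 mM KH2PO4 pH 8.2 + 0.02% Tween-20; cpd via pin tool; 1 mM Gln soln; GluOx/HRP/Amplex Red; RT 30 min; fluor. t0 & final.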
GLP1R inv ag: inverse agonists of human GLP-1 receptor. HEK293 GLP-1R CRE-luciferase, luminescence, 24 h; GLP-1R form is constitutively active. Potency, µM (doses to about 38.3 µM), usual class: inhibitors. 410,000 tested, 1.6% active. AID 624417; note: nearly all actives have a fitted effect of over 55% in size
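Stable HEK293 clone (constitutively active GLP-1R + cAMP-response luciferase); 200 cells/uL plated, 12 h pre-culture, compound 24 hr, 37 deg C/5% CO2; detection reagent 12 min RT; luminescence.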
KCNH2 3.1 block: blocks the human KCNH2 3.1 channel isoform; U2OS KCNH2 3.1, thallium flux FluxOr; active compounds read low; activity change, % (tested at about 1.8 µM); 340,000 tested, 0.95% active;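 active = maximum activity change below -70%; inconclusive = maximum activity change from -70% to -50%; inactive = maximum activity change above -50%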;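 note: thallium influx rate constant from kinetic fluorescence after stimulation buffer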
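Thallium flux read-out: FluxOr dye with Red40 quencher in HBSS/HEPES, 45 min at RT. Rate constants from kinetic reads were normalized to positive and negative DMSO controls. Cells: U2OS virally expressing the 3.1 isoform.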
GLP1R cytotox: cytotoxic in the GLP-1 receptor inverse agonist counter-screen; HEK293 cAMP-luciferase reporter cells, luminescence, 24 h; Potency, µM (top dose mostly 38.3 µM), most hits filed as inhibitors; 410,000 tested, 0.13% active; AID 624418;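 note: loss of luciferase light is scored as toxicity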
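Seeding density was 200 cells/uL; after overnight-length (12 h) culture, 23 nL compounds went on for 24 h at 37 °C. Readout used a luciferase detection reagent, luminescence taken after 12 min at room temperature.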
KCNH2 WT inh: blocks the wildtype human KCNH2 potassium channel; U2OS, BacMam KCNH2, thallium flux FluxOr; active compounds read low; activity change, % at 1.84 µM; 340,000 tested, 0.37% active; Q12809;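 active = maximum activity change below -70%; inconclusive = maximum activity change between -70% and -50%; inactive = maximum activity change above -50%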
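U2OS cells were transduced with wild-type KCNH2 virus (2.03 x 10^8 / mL) for 4 h at room temperature, then cultured overnight at 37 C. Thallium flux was read with FluxOr dye. Rate constants were normalized to DMSO controls.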
Of the large screens only hits and unclear results are named; the others gave an inactive call; ! = not confirmed by another sample. Unless noted, calls come from the whole dose curve; as a rule, active = well fitted curve in the direction sought with a large enough effect; inconclusive = small, poorly fitted or top-dose-only effect, or another doubt; inactive = no such curve, though single readings can be large; an effect the other way counts as inactive or inconclusive.

Cc1onc(-c2ccccc2Cl)c1C(=O)NC(=S)Nc1ccc(C(C)C)cc1	GLP1R inv ag 4µM
COc1cc(OC)cc(C(=O)NC2CCCN(Cc3ccc(Cl)cc3)C2)c1 (configuration not stated)	GLP1R inv ag 11µM, KCNH2 3.1 block inconclusive
Nc1c(CC(=O)O)cccc1C(=O)c1ccccc1	none (no result: GLP1R inv ag, KCNH2 3.1 block, GLP1R cytotox, KCNH2 WT inh)
Cc1oc(-c2ccc3ccccc3c2)nc1CN(C)C(C)c1ccncn1 (configuration not stated)	none
Cc1ccc(CN2CC(C(=O)N3CCN(c4ccccc4O)CC3)CC2=O)cc1 (configuration not stated)	GLS inhibitor 7.08µM
O=C(c1ccccc1F)N1CCN(c2ccc([N+](=O)[O-])c3cccnc23)CC1	KCNH2 WT inh -243
CN(C)c1ccc(C=c2c3ccccc3n3c2cc(-c2ccc(Cl)cc2)[n+]3C)cc1	GLP1R inv ag inconclusive, KCNH2 3.1 block -191, GLP1R cytotox inconclusive, KCNH2 WT inh -207
O=C(c1cccs1)N1CCN(C(=O)c2cn(-c3ccccc3)nc2-c2ccccc2)CC1	GLP1R inv ag 10µM, KCNH2 3.1 block -171.9, KCNH2 WT inh -128.7
COc1ccc(C(=O)C(C)OC(=O)CNC(=O)C2CCCCC2)cc1 (configuration not stated)	none
COc1cc(OC)cc(C(=O)Nc2cccc(NC(=O)c3ccccc3)c2)c1	none
CC(C)(NS(=O)(=O)OCC(Cl)(Cl)Cl)c1ccccc1	GLP1R inv ag inconclusive
COc1ccccc1Cn1c(=O)c2ccccc2n2c(SCC(=O)N3CCCCC3)nnc12	GLS inhibitor 16µM
CCC1=NN(C(=O)c2ccc([N+](=O)[O-])cc2)C(O)(c2ccccc2)C1 (configuration not stated)	GLP1R inv ag 0.794µM, GLP1R cytotox inconclusive
COc1ccccc1NC(=O)CCCCCN1C(=O)c2cccc([N+](=O)[O-])c2C1=O	none
Cc1cccc(C2=NN(c3ccccc3)[C@H](CO)[C@H]2c2ccc(F)cc2)c1	GLP1R inv ag inconclusive
O=C(CCCN1C(=O)/C(=C\c2ccccc2)SC1=S)Nc1ccc(O)cc1C(=O)O	KCNH2 3.1 block -116
Cc1nc2ccn(Cc3ccco3)c(=O)c2cc1C(=O)NCc1ccccc1F	GLP1R inv ag inconclusive (no result: GLP1R ag, KCNH2 3.1 block, KCNH2 WT inh)
CCN(C(=O)CSc1nc2ccccc2n1CC(=O)Nc1cccc(C#N)c1)c1ccccc1	GLP1R inv ag inconclusive (no result: GLP1R ag, KCNH2 3.1 block, KCNH2 WT inh)
COc1ccc(NC(=O)CN2CCN(CC(=O)Nc3cc(OC)cc(OC)c3)CC2)cc1	KCNH2 3.1 block -81
CC(=O)c1cccc(NC(=O)C(CC(C)C)NS(=O)(=O)c2ccc3c(c2)CCN3C(C)=O)c1 (configuration not stated)	none (no result: GLP1R ag, KCNH2 3.1 block, KCNH2 WT inh)
CN(C1=C(NC(=O)c2ccc(Cl)cc2)C(=O)c2ccccc2C1=O)c1ccccc1	GLP1R inv ag inconclusive, KCNH2 3.1 block -98, KCNH2 WT inh -153
CCN(C[C@H]1N[C@@](Cc2ccccc2)(C(=O)OC)[C@H]2C(=O)N(C)C(=O)[C@@H]12)C(=O)Nc1ccccc1	none
COc1ccc(NC(=O)c2cc(-c3sc(NC(=O)c4ccccc4)nc3C)n(Cc3ccccc3)n2)cc1	GLP1R inv ag inconclusive (no result: GLP1R ag, GLS inhibitor, KCNH2 3.1 block, KCNH2 WT inh)
O=C(CN1C(=O)N/C(=C\c2ccccc2OCc2ccc(C(=O)O)cc2)C1=O)Nc1ccccc1F	none
CC(=O)c1ccc(N2C(=O)N(Cc3ccccc3C#N)c3ccccc3S2(=O)=O)cc1	none (no result: KCNH2 3.1 block, KCNH2 WT inh)
O=C(c1ccccc1CCc1ccccc1)N1CCCC1	GLP1R inv ag inconclusive
Cc1cccc(C)c1NC(=O)c1cn(-c2ccccc2)nc1-c1ccccc1	none
C=CCN(c1ccccc1OC)S(=O)(=O)c1cccc(C(=O)OCC(=O)c2c[nH]c3ccccc23)c1	GLP1R inv ag 5.01µM, GLP1R cytotox inconclusive
Cc1ccc(C)c(S(=O)(=O)N(C)C2CCS(=O)(=O)C2)c1 (configuration not stated)	none
Cc1ccc(Nc2cc(C)c3c(O)cccc3n2)cc1C	GLP1R inv ag inconclusive
CCCCC1CCC(C(=O)N2CC(=O)Nc3ccc(F)cc3C2c2ccc(F)cc2)CC1 (configuration not stated)	GLP1R inv ag inconclusive (no result: GLP1R ag, KCNH2 3.1 block, KCNH2 WT inh)
CCOc1ccc(C(=O)C(CCC(CN(C)C)C(=O)c2ccc(OCC)cc2)CN(C)C)cc1 (configuration not stated)	GLP1R inv ag 1.6µM
O=C(NCCN1CCOCC1)c1ccccc1N1C(=O)[C@@H]2Cc3c([nH]c4ccccc34)C(c3ccccc3)N2C1=O (some centres not stated)	none
COc1ccc(-c2cn[nH]c2-c2ccc(OC)cc2O)cc1	GLP1R inv ag 10µM, GLP1R cytotox inconclusive
COc1cc(NC(=O)CN2C(=O)C(c3ccc(C)cc3)=NC23CCCCC3)cc(OC)c1	GLP1R inv ag 10µM (no result: GLP1R ag, KCNH2 3.1 block, KCNH2 WT inh)
CN1CCN(c2ccc(NC(=O)COc3cccc4ccccc34)cc2)CC1	GLP1R inv ag 10µM
CCOc1ccc(S(=O)(=O)NCCCN2CCOCC2)c2ccccc12	none
N#CC(c1ccc(Cl)cc1)c1ccc2c(C(F)(F)F)cc(C(F)(F)F)nc2n1 (configuration not stated)	GLP1R inv ag 7.1µM, GLP1R cytotox 7.9µM
CN1CCN(C2Cc3ccc(F)cc3Sc3cc(F)c(Cl)cc32)CC1 (configuration not stated)	GLP1R inv ag inconclusive, KCNH2 3.1 block -87.6, GLP1R cytotox inconclusive
Cc1cccc(C2=NN(c3ccc(Br)cc3)[C@@H](C(=O)N3CCOC3=O)[C@@H]2c2ccc(F)cc2)c1	GLP1R inv ag 8.91µM
Cc1ccc2[nH]c3c(c2c1)CN(C(=O)CN1CCN(Cc2ccc4c(c2)OCO4)CC1)CC3	GLP1R inv ag 3.5µM
CCOC(=O)/C(=C\c1ccccc1)NC(=O)c1ccccc1	none
Cc1ccc(S(=O)(=O)NCC(Nc2cccc(Cl)c2)c2ccccc2)cc1 (configuration not stated)	GLP1R inv ag 11µM (no result: KCNH2 3.1 block, KCNH2 WT inh)
CN(CC(=O)Nc1ccc(S(=O)(=O)N2CCCC2)cc1)Cc1ccc(Cl)cc1Cl	GLP1R ag inconclusive, GLP1R inv ag inconclusive
OC(COc1ccc(OCC(O)CN2CCCCC2)cc1)CN1CCCCC1 (configuration not stated)	GLP1R inv ag inconclusive, GLP1R cytotox inconclusive
O=[N+]([O-])c1ccc(CSc2ccc(S(=O)(=O)N3CCCCCC3)cn2)cc1	GLP1R inv ag 11µM
C=CCN=c1scc(-c2ccccc2)n1/N=C/c1ccccn1	GLP1R inv ag 11µM, GLP1R cytotox inconclusive
O=c1cc(CN2CCN(C/C=C/c3ccccc3)CC2)c2cc(O)ccc2o1	GLP1R inv ag inconclusive, KCNH2 3.1 block -98.6, GLP1R cytotox inconclusive, KCNH2 WT inh -132.9
CSCCC(NS(=O)(=O)c1ccc2c(c1)oc(=O)n2C)C(=O)N1CCN(c2cccc(Cl)c2)CC1 (configuration not stated)	none (no result: GLP1R ag, KCNH2 3.1 block, KCNH2 WT inh)
COc1cccc(/C=N/Nc2nn3cnnc3c3ccccc23)c1O	GLP1R inv ag inconclusive

Source: PubChem BioAssay (National Center for Advancing Translational Sciences (NCATS))
